Holding throughout (assay): DAPPL (digital affinity profiling via proximity ligation, sequencing); 10 mM Tris-HCl pH 7.5, 50 mM NaCl, 1 mM DTT, 4% glycerol, room temperature, 30 min; GST-TFs on glutathione beads, 16-mer random dsDNA library, 0.1% formaldehyde crosslink after washing; high values mean tight binding
Assay [1] has as its target T1, FEV (Homo sapiens, UniProt Q99581 1-238).
T1 sequence: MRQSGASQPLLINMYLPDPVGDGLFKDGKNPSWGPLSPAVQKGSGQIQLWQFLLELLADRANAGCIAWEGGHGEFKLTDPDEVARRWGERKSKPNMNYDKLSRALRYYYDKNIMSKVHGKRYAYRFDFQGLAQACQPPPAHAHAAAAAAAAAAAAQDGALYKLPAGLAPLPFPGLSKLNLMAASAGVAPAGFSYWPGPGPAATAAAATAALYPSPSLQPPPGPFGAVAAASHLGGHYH
To be noted: protein: recombinant; tags: N-terminal GST; dsDNA, one strand shown. In short, it runs like this: (§1)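 Sequencing on an Illumina NextSeq500 followed washing, crosslinking with 0.1% formaldehyde, proximity ligation (BsaI/T4 ligase, 1 h, 37 °C) and PCR amplification of pools that had been incubated for 30 min at room temperature with 200 nmole of a random double-stranded 16-mer DNA library in Tris/NaCl/DTT/glycerol buffer. Each pool held DNA-barcoded human transcription factors, expressed in yeast as GST fusions and captured on glutathione beads, plus a tag-only sample. Binding signal is a hexamer's read frequency for a factor divided by its frequency in the tag-only sample.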

Assay [2] addresses ETV5 (Homo sapiens, UniProt P41161 1-510). The following applies: protein: recombinant; tags: N-terminal GST; dsDNA, one strand shown. In short, it runs like this:
as §1

Assay [3] addresses HSF1 (Homo sapiens, UniProt Q00613 1-529). The following applies: protein: recombinant; tags: N-terminal GST; chain copies: 3; dsDNA, one strand shown. The method in brief: as §1
Assay [4] deals with T2, SPIC (Homo sapiens, UniProt Q8N5J4 1-248).
T2 sequence: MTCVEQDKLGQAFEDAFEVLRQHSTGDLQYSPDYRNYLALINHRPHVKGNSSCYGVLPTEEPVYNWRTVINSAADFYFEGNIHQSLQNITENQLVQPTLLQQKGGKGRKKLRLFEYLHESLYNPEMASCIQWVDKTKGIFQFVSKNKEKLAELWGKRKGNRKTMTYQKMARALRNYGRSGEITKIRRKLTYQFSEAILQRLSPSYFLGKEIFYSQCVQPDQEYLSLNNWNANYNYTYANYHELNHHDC
To be noted: protein: recombinant; tags: N-terminal GST; dsDNA, one strand shown. The method in brief:
as §1

Assay [5] has as its target ELF4 (Homo sapiens, UniProt Q99607 1-663). The following applies: protein: recombinant; tags: N-terminal GST; dsDNA, one strand shown. In short, it runs like this: as §1
Assay [6] addresses T3, ELK4 (Homo sapiens, UniProt P28324-2 1-405).
T3 sequence: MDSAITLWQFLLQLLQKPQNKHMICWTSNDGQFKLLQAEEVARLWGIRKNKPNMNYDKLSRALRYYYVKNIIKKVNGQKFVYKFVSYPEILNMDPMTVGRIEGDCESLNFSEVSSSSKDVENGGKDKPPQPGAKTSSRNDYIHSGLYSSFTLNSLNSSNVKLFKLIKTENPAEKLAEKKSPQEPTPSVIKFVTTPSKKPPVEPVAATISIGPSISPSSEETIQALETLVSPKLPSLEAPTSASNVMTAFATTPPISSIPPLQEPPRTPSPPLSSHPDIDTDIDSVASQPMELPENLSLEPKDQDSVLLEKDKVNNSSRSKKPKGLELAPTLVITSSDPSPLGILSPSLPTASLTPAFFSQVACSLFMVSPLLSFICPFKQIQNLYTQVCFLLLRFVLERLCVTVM
The following applies: protein: recombinant; tags: N-terminal GST; dsDNA, one strand shown. The method in brief:
as §1

In assay [7] the target is T4, ETV2 (Homo sapiens, UniProt O00321 1-342).
T4 sequence: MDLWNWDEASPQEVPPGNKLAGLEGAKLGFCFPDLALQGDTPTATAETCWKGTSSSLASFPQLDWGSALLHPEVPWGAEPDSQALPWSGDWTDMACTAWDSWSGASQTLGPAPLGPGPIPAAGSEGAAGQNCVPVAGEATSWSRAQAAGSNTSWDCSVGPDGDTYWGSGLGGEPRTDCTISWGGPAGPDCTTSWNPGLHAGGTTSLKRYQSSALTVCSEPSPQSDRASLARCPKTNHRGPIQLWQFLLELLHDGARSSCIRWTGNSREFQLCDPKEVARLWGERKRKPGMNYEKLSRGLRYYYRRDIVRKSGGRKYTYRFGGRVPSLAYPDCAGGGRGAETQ
To be noted: protein: recombinant; tags: N-terminal GST; dsDNA, one strand shown. In short, it runs like this:
as §1

For assay [8], the target named is T5, ELF3 (Homo sapiens, UniProt P78545 1-371).
T5 sequence: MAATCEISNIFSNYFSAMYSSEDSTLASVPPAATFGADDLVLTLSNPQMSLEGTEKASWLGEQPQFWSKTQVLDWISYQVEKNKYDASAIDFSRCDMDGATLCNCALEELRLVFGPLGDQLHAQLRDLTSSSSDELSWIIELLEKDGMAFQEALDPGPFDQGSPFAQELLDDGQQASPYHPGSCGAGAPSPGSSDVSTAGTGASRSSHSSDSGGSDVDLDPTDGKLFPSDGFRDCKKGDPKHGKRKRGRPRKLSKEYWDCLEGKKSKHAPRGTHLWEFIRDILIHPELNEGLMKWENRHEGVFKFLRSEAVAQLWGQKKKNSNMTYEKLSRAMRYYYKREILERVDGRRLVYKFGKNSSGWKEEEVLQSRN
The following applies: protein: recombinant; tags: N-terminal GST; dsDNA, one strand shown. The method in brief:
as §1

The target of assay [9] is CRX (Homo sapiens, UniProt O43186 1-299). To be noted: protein: recombinant; tags: N-terminal GST; dsDNA, one strand shown. In short, it runs like this: as §1
The target in assay [10] is ETV1 (Homo sapiens, UniProt P50549 1-477). To be noted: protein: recombinant; tags: N-terminal GST; dsDNA, one strand shown. In short, it runs like this: as §1
In assay [11] the target is T6, ERF (Homo sapiens, UniProt P50548 1-548).
T6 sequence: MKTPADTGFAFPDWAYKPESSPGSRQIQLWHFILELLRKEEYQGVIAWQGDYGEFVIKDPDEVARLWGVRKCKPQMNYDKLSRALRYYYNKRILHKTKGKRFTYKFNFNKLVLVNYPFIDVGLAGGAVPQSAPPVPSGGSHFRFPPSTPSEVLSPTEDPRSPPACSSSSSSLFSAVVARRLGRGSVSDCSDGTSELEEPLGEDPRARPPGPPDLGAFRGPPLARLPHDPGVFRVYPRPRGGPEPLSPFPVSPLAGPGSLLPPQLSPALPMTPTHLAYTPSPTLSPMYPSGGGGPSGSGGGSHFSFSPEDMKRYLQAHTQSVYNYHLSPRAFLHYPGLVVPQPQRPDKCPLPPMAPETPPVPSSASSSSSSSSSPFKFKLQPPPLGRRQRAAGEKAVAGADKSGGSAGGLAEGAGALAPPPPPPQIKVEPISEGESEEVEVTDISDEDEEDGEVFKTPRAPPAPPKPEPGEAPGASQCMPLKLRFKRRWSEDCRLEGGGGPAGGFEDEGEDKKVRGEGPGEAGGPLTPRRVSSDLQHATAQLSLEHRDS
The following applies: protein: recombinant; tags: N-terminal GST; dsDNA, one strand shown. In short, it runs like this:
as §1

For assay [12], the target named is T7, ETV3L (Homo sapiens, UniProt Q6ZN32 1-361).
T7 sequence: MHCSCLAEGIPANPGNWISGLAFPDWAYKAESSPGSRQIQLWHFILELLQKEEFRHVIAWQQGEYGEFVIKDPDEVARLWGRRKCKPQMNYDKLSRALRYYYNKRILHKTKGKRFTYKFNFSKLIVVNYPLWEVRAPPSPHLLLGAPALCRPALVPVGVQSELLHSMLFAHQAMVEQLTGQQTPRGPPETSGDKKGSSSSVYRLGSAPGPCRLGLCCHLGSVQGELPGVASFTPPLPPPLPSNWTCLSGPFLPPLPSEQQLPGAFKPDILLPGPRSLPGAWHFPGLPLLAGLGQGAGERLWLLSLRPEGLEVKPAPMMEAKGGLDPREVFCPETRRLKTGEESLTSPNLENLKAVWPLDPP
To be noted: protein: recombinant; tags: N-terminal GST; dsDNA, one strand shown. In short, it runs like this: as §1

The target of assay [13] is T8, ETS2 (Homo sapiens, UniProt P15036 1-469).
T8 sequence: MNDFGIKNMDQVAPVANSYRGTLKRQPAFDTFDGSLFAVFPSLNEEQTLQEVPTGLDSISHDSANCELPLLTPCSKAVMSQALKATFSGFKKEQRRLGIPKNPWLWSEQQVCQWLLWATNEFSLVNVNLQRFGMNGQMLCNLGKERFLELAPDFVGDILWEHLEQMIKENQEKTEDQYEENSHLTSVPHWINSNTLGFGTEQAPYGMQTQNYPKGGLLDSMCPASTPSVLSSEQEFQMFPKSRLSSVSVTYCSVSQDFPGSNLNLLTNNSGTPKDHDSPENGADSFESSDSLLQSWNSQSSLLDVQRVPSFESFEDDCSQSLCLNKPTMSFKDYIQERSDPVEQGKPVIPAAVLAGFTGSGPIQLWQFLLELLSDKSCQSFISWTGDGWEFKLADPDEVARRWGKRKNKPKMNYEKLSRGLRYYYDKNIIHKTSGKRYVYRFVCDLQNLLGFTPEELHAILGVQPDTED
To be noted: protein: recombinant; tags: N-terminal GST; dsDNA, one strand shown. The method in brief: as §1

The target of assay [14] is T9, SPDEF (Homo sapiens, UniProt O95238 1-335).
T9 sequence: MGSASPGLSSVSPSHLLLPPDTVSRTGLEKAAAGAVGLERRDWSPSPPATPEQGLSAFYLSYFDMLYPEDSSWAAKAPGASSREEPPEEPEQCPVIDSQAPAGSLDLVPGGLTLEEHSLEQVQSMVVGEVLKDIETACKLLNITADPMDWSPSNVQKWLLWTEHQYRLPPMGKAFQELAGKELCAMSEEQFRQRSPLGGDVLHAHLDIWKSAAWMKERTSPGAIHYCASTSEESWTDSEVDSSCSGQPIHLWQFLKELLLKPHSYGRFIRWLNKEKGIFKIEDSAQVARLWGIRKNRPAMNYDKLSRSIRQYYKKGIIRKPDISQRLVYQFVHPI
The following applies: protein: recombinant; tags: N-terminal GST; dsDNA, one strand shown. In short, it runs like this:
as §1

Assay [15] has as its target T10, ETV7 (Homo sapiens, UniProt Q9Y603 1-341).
T10 sequence: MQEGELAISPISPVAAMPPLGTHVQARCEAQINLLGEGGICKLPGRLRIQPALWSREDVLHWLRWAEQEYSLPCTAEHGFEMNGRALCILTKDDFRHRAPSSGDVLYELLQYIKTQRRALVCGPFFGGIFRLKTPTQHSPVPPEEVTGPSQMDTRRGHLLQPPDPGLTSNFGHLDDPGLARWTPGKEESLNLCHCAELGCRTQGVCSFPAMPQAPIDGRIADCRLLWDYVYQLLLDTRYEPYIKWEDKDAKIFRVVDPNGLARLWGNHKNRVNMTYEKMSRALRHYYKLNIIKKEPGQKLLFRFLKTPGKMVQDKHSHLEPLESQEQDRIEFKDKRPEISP
The following applies: protein: recombinant; tags: N-terminal GST; dsDNA, one strand shown. The method in brief: as §1

The target in assay [16] is T11, ELF5 (Homo sapiens, UniProt Q9UKW6-2 1-255).
T11 sequence: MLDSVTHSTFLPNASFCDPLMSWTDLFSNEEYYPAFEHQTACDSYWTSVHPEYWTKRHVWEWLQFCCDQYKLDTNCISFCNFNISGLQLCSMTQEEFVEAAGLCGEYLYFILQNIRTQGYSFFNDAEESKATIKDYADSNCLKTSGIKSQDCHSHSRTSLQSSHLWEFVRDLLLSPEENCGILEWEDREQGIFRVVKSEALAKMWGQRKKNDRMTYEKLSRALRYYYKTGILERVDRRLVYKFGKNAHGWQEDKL
The following applies: protein: recombinant; tags: N-terminal GST; dsDNA, one strand shown. In short, it runs like this: as §1

Assay [17] deals with T12, ETV3 (Homo sapiens, UniProt P41162-2 1-143).
T12 sequence: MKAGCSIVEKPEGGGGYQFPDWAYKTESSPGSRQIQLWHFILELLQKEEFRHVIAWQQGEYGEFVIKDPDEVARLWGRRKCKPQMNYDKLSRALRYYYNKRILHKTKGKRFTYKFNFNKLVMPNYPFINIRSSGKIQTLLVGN
The following applies: protein: recombinant; tags: N-terminal GST; dsDNA, one strand shown. In short, it runs like this:
as §1

In assay [18] the target is ETV6 (Homo sapiens, UniProt P41212 1-452). The following applies: protein: recombinant; tags: N-terminal GST; dsDNA, one strand shown. The method in brief:
as §1

Chain of ELF4 (Q99607 whole entry): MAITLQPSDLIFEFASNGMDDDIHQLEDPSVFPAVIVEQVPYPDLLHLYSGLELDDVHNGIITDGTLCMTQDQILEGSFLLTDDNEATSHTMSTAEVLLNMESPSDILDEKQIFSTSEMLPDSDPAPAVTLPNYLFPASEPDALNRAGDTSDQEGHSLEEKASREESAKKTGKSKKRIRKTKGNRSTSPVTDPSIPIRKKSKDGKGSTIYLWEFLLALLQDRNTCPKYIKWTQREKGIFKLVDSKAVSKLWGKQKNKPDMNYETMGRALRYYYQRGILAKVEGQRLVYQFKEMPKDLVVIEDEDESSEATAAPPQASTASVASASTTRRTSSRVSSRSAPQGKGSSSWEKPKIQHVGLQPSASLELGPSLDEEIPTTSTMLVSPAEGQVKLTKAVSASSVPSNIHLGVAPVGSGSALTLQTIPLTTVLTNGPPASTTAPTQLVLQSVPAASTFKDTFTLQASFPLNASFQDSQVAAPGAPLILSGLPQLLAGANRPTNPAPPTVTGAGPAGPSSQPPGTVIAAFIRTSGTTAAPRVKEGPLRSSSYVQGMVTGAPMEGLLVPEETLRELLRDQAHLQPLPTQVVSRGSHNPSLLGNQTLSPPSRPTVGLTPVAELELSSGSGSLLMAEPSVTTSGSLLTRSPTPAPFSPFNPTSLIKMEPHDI
Chain of HSF1 (Q00613 whole entry): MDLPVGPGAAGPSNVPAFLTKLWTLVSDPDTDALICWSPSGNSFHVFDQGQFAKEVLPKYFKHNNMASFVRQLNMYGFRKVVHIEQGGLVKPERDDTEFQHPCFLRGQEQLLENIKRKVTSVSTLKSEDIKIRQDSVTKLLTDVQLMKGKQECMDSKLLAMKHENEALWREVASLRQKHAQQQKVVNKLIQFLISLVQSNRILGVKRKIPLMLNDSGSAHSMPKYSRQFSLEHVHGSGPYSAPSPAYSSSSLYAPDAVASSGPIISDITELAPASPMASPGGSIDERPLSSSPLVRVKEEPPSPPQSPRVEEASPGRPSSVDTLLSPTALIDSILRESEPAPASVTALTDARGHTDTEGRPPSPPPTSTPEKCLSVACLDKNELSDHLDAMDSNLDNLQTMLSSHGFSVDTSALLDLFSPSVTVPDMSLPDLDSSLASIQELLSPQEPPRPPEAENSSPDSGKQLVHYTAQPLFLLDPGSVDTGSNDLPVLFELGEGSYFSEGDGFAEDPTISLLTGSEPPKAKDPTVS
Chain of ETV6 (P41212 whole entry): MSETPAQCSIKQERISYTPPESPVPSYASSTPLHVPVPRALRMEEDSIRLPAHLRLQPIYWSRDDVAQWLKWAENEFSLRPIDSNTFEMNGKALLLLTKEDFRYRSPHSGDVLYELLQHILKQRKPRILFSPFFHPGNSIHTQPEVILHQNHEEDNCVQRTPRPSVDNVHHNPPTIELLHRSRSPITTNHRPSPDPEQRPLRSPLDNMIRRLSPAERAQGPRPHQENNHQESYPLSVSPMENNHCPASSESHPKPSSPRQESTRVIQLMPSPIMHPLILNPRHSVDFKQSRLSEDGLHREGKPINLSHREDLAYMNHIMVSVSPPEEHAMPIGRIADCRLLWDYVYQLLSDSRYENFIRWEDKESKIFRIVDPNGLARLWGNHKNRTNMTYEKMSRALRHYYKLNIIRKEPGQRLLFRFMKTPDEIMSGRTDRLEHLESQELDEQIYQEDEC
Chain of ETV1 (P50549 whole entry): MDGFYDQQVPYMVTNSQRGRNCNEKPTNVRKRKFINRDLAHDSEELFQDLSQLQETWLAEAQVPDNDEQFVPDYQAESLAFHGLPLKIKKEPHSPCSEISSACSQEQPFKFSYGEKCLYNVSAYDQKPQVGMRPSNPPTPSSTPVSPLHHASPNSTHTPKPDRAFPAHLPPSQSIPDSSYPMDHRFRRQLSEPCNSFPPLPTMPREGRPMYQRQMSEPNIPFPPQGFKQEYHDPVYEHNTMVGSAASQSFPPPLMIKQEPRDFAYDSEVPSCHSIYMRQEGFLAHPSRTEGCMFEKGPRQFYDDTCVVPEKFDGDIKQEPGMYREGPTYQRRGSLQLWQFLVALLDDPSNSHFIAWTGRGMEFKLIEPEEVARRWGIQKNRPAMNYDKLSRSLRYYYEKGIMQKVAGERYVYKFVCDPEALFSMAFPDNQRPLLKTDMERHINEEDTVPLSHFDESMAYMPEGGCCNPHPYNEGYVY
Chain of CRX (O43186 whole entry): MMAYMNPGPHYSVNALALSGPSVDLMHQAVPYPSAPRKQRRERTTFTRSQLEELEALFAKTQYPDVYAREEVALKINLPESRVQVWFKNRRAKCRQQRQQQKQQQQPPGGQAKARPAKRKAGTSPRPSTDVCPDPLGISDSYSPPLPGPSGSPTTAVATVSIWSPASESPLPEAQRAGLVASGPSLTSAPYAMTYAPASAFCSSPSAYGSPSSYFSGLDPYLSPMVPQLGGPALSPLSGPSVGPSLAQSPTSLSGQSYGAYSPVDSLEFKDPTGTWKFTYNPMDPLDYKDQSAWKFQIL
Chain of ETV5 (P41161 whole entry): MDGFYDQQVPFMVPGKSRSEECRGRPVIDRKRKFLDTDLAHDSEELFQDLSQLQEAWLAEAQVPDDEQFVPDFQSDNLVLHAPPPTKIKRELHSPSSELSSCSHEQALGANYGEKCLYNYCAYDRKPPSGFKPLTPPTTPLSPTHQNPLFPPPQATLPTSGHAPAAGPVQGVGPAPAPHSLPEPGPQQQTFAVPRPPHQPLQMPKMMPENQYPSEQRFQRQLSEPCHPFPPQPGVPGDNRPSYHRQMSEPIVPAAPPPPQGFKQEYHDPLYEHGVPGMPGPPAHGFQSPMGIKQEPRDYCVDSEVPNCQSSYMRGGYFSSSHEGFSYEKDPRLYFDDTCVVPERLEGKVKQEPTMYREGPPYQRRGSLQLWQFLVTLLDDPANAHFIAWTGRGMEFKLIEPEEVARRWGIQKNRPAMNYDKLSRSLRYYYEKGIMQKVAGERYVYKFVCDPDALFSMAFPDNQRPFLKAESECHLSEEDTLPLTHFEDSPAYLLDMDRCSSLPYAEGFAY

For ATATCC, the binding signal in [1] was 5.87 fold enrichment (6-mer frequency, TF over GST control); in assay [2] it was 2.97 fold enrichment (6-mer frequency, TF over GST control); in [3], 1.31 fold enrichment (6-mer frequency, TF over GST control); in assay [4], 2.59 fold enrichment (6-mer frequency, TF over GST control); in assay [5], 2.27 fold enrichment (6-mer frequency, TF over GST control); in assay [6], 2.39 fold enrichment (6-mer frequency, TF over GST control). Further, the binding signal in [7] is 2.7 fold enrichment (6-mer frequency, TF over GST control); in [8] it was 2.77 fold enrichment (6-mer frequency, TF over GST control); in assay [9] it was 1.58 fold enrichment (6-mer frequency, TF over GST control); in assay [10], 2.72 fold enrichment (6-mer frequency, TF over GST control); in assay [11] it was 2.67 fold enrichment (6-mer frequency, TF over GST control); in assay [12] it was 2.57 fold enrichment (6-mer frequency, TF over GST control). Moreover, the binding signal was 2.76 fold enrichment (6-mer frequency, TF over GST control) in assay [13]; 4.48 fold enrichment (6-mer frequency, TF over GST control) in assay [14]; 2.25 fold enrichment (6-mer frequency, TF over GST control) in assay [15]; 3.58 fold enrichment (6-mer frequency, TF over GST control) in assay [16]; 2.89 fold enrichment (6-mer frequency, TF over GST control) in assay [17]; 2.64 fold enrichment (6-mer frequency, TF over GST control) in assay [18].

Values taken from PMC7862700, “An all-to-all approach to the identification of sequence-specific readers for epigenetic DNA modifications on cytosine”.
